Experimental data from PubChem BioAssay (NCI).
Compounds without any hit were thinned out: in the full panel of roughly 83,000, 20% have a hit.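 Single-dose data. Exposure time 48 hours. Values below 10 considered active.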 Values without a mark were called inactive. Active and inactive are the calls of the source.

Each compound was assayed on COLO 205 colon (assay: NCI-60 one-dose screen, 48 h (100 = growth as untreated, 0 = no growth, -100 = all killed)). Conditions: 10 µM.

Q: For `CCCCCCCCCCC1CO1` (centres undefined), which growth is on record?
A: Its growth is 105%.

Q: With `CC(=Nc1ccccc1)C1=C(O)C(Cc2cccc(F)c2)NC1=O` (centres undefined) as the compound, how does the growth read?
A: Its growth is -55.5% (active).

Q: How did the growth turn out when `O=[N+]([O-])c1ccc(S(=O)(=O)NN=C2CCCCC2)cc1` was run?
A: Its growth is 102%.

Q: With `CC(=O)OCC(=O)[C@@]1(O)CC[C@H]2[C@@H]3CC[C@@H]4C[C@H](O)CC[C@]4(C)[C@H]3C(=O)C[C@@]21C` as the compound, how does the growth read?
A: The growth was 105%.

Q: For `O=P(O)(O)OCC(O)CO` (centres undefined), which growth is on record?
A: The growth was 110%.

Q: With `COc1cccc(/C=N/NC(=S)NC2CC3CCC2C3)c1O` (centres undefined) as the compound, how does the growth read?
A: Its growth is 105%.

Q: For `CCn1c(=O)n(C)c2c(=O)n(C)c(=O)n(C)c21`, which growth is on record?
A: Its growth is 101%.

Q: How did the growth turn out when `CC(=O)c1ccc(N=C(C#N)C2=C(O)c3ccccc3C2=O)cc1` was run?
A: The growth was 111%.

Q: How did the growth turn out when `O=[N+]([O-])c1cccc(N=Nc2ccc(O)cc2O)c1` was run?
A: The growth was 92.2%.

Q: `COc1ccc(-c2cc3c(nn2)-c2ccccc2C3=O)cc1` was tested. Which growth did it give?
A: The growth was 42.3%.

Q: With `COc1cc2nn(-c3ccccc3N)nc2cc1OC` as the compound, how does the growth read?
A: Its growth is 119%.

Q: How did the growth turn out when `CC1CC(O)C2C3(C)CCCC2(COC3=O)C12CCC1(CCOC1=O)O2` (centres undefined) was run?
A: The growth was 118%.

Q: How did the growth turn out when `NC(=S)N/N=C/c1ccc(N)cc1` was run?
A: The growth was 110%.

Q: How did the growth turn out when `O=C(O)COCC(=O)O` was run?
A: Its growth is 108%.

Q: With `S=C1CCCCCN1` as the compound, how does the growth read?
A: The growth was 111%.

Q: `O=c1[nH][nH]c(=O)c2cc([N+](=O)[O-])ccc12` was tested. Which growth did it give?
A: The growth was 99.6%.

Q: `CC(=O)OCCO` was tested. Which growth did it give?
A: Its growth is 107%.

Q: With `C/C(=N/NC(N)=O)c1ccco1` as the compound, how does the growth read?
A: The growth was 105%.

Q: How did the growth turn out when `COC(=O)c1ccc(C(C)C)cc1` was run?
A: The growth was 98%.

Q: With `OCC(O)C(O)C(O)C(O)/C=N/O` (centres undefined) as the compound, how does the growth read?
A: Its growth is 112%.

Q: `O=[N+]([O-])c1ccc(N=Nc2ccc(O)c3ccccc23)cc1` was tested. Which growth did it give?
A: The growth was 88.5%.

Q: `Cc1ccc(S(=O)(=O)O)c(C)c1` was tested. Which growth did it give?
A: The growth was 104%.

Q: For `COCCOC(=O)c1ccc(C(C)C)cc1`, which growth is on record?
A: The growth was 104%.

Q: For `CCNc1nc2c(cnn2C)c(=O)[nH]1`, which growth is on record?
A: Its growth is 96.5%.

Q: Which growth does the source give for `NCCCN` here?
A: The growth was 122%.

Q: For `COc1cc2c3cc1Oc1c(OC)c(OC)cc4c1C(Cc1ccc(O)c(c1)Oc1ccc(cc1)CC3N(C)CC2)N(C)CC4` (centres undefined), which growth is on record?
A: Its growth is -97.3% (active).

Q: How did the growth turn out when `O=[N+]([O-])c1ccccc1N=Nc1ccc(O)cc1O` was run?
A: Its growth is 102%.

Q: `CCOC(=O)c1ccc(NC(=S)P(=O)(c2ccccc2)c2ccccc2)cc1` was tested. Which growth did it give?
A: The growth was 115%.

Q: Which growth does the source give for `CCCCOC(=O)c1ccc(C(C)C)cc1` here?
A: The growth was 110%.

Q: Which growth does the source give for `CC1C(=O)c2ccccc2CC1C(=O)O` (centres undefined) here?
A: Its growth is 105%.

Q: For `CNc1nc(NC)c2cn[nH]c2n1`, which growth is on record?
A: Its growth is 95.6%.

Q: With `CC(=O)/C(Cc1ccccc1)=N/O` as the compound, how does the growth read?
A: Its growth is 97.9%.

Q: Which growth does the source give for `COc1cc(C2c3cc4c(cc3C3OC(=O)C2C3CO)OCO4)cc(OC)c1OC` (centres undefined) here?
A: Its growth is -92.4% (active).

Q: How did the growth turn out when `CCCC(C)OCC(=O)O` (centres undefined) was run?
A: Its growth is 108%.
